Cycloheximide cs – affects cycloheximide protein synthesis inhibition readout, counter-screen; cell reporter, cycloheximide protein synthesis inhibition counterscreen; max response, %; 12% of 300,000 active; AID 2314; in the data active = max response mostly above about 13%, no sharp cut-off; inactive = mostly below about 14%; note: read at 38.3 µM for the half of the compounds with a filed dose; 0% is about no effect
LASV entry inh – inhibitors of Lassa virus binding or cell entry; Lassa virus pseudotype entry inhibition, cell reporter; Potency, µM (top dose mostly 37.9 µM), without a hit: top-dose activity change, negative = inhibition, usual class: inhibitors; 1.2% of 300,000 active; calls by dose curve; tested in HEK293 cells; note: potency is the fitted concentration of half-maximal effect; % is set by controls: 0 for no effect and ±100 for the full control effect; nearly all actives have a fitted effect of over 50% in size
MARV entry inh – inhibitors of Marburg virus binding or cell entry. 1.8% of 300,000 active. Marburg virus pseudotyped entry inhibition, cell reporter. AID 540276. Potency, µM (titrated, usually from 37.8 µM), inactives show at the highest dose activity change, negative = inhibition, most hits filed as inhibitors; calls by dose curve; tested in HEK293 cells; note: potency is the fitted concentration of half-maximal effect; % is set by controls: 0 for no effect and ±100 for the full control effect
HCV inh – HCV inhibition; Huh7.5.1 HCVcc-Cre infection, luciferase reporter, 44 h; Potency, µM (titrated, usually from 41.8 µM), inactives show top-dose activity change, negative = inhibition, hits mostly inhibitors; 3.4% of 340,000 active; active = well fitted inhibition curve with a large enough effect; inconclusive = small, poorly fitted or top-dose-only effect, or another doubt; inactive = no such curve, though single readings can be large or run the other way; note: potency is the fitted concentration of half-maximal effect; % is set by controls: 0 for no effect and ±100 for the full control effect
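Reporter virus HCVcc-Cre (~0.5 moi) infects cells exposed to compound; seeding density 1,000 cells/well with 4 h settling beforehand. Luminescence, 15 sec read, taken 44 h post-infection following a 15 min RT substrate incubation.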
FMDV inh – foot and mouth disease virus antiviral activity; FMDV antiviral cell-based qHTS; Potency, µM (series often up to 57.9 µM), inactives show at the top dose activity change, negative = inhibition, usual class: inhibitors; 1.2% of 410,000 active; calls by dose curve; tested in HEK293T cells; note: read-out not given here; potency is the fitted concentration of half-maximal effect; % is set by controls: 0 for no effect and ±100 for the full control effect; nearly all actives have a fitted effect of over 45% in size
Shiga inhibitor – inhibitors of Shiga toxin in Vero cells; AID 2315; Vero cells, Shiga toxin protein synthesis inhibition reporter; inhibition, % at 38.7 µM; 9.2% of 290,000 active; in the data active = inhibition mostly above about 28%, no sharp cut-off; inactive = mostly below about 43%; note: 0% is about no effect
Numbers without * were called inactive; ? = inconclusive; . = no result given; ! = repeats disagree; [ ] = dose if it differs, or a comment. Hits are enriched below; roughly 13% of the tested compounds scored in any of these assays.

SMILES | Cycloheximide cs | LASV entry inh | MARV entry inh | HCV inh | FMDV inh | Shiga inhibitor
Cc1ccccc1Oc1cc(-n2ncc(Cl)c(Cl)c2=O)ncn1 | 14.2* | ? | ? | ? | 4.47µM* | 22.6
COc1ccc(C(=O)Nc2ccc3oc(Cc4ccc(Cl)cc4)nc3c2)cc1OC | -4.7 | . | 0.0% | 11.2µM* | ? | -9.4
O=C(N/N=C/c1cccnc1)c1ccc(NC(=O)C(c2ccccc2)c2ccccc2)cc1 | -1.7 | ? | ? | 6.3% | ? | -3.8
CS(=O)(=O)N(CC(=O)N1CCc2ccccc2C1)c1ccc2c(c1)OCO2 | -4.9 | 2.1% | 2.7% | 6.8% | 0.0% | 5.4
CCOc1ccc(C(C(=O)NCC2CCCO2)N(CCc2cccc(C)c2)C(=O)c2snc(C(N)=O)c2N)cc1 (stereo not given) | -0.7 | ? | ? | ? | ? | 24.8
O=C(CN1C(=O)CCn2nc(-c3ccccc3)cc21)NCc1ccc(F)cc1 | . | 13.4%[46.1 µM] | . | . | -7.1% | .
Cc1ccc(NC(=O)Nc2ccccc2C(=O)NCc2ccccc2)cc1 | 10.8 | 6.7% | ? | -22.4% | 35.1% | 16.0
COc1cccc(C(=O)Nc2nc(-c3ccccc3)c(-c3ccccc3)o2)c1 | 10.2 | ? | ? | ? | -9.8% | 13.3
C=CCC[C@H](Cc1ccc(F)cc1)C(=O)OC[C@@H](Cc1c[nH]c2ccccc12)NC(=O)[C@H](CC=C)CC(=O)N(CCO)Cc1ccccc1 | . | . | . | ? | 39.8µM* | .
S=C(NCCc1ccccc1)NCCc1ccccc1 | 50.6* | 22.9% | ? | -4.8% | 64.1% | 57.1*
Cc1ccc(OCc2nc(C#N)c(N3CCCCC3)o2)cc1 | 18.4* | -9.6% | 2.7%[46.1 µM] | -16.4% | 9.7% | 13.5
CC(=O)C(Cc1ccc(Cl)nc1)Cc1ccc(Cl)nc1 | 2.1 | -15.9%[46.1 µM] | 9.6%[46.1 µM] | 0.7% | 2.4% | 3.1
CC(=O)Nc1cccc(NC(=O)c2cc(C)on2)c1 | 21.3* | 14.7% | 17.8% | -3.6% | 45.7% | 53.2*
CCc1ccc(NS(=O)(=O)c2ccc3oc(=O)ccc3c2)cc1 | -4.0 | -21.6% | ? | -22.2% | 19.7% | 37.1
Cc1ccc(/C=N/NC(=O)C2(C)CC2(Br)Br)cc1 (stereo not given) | 13.2* | 10.6% | 17.2%[46.1 µM] | ? | -9.9% | 37.9
COc1ccccc1Nc1nc(-c2cccnc2)cs1 | 34.3* | 4.3% | -22.3% | ? | 20.3% | 36.1*
CCS(=O)(=O)n1nc(-c2ccc(OC)cc2)nc1N | 22.8* | 7.6% | 15.8%[46.1 µM] | -1.0% | 0.6% | 23.3
COc1ccc(/C=N/N=C2/NC(=O)C(CC(=O)O)S2)cc1OCc1ccc(Cl)cc1Cl (stereo not given) | -3.9 | -3.5% | 1.12µM* | 24.2% | -15.2% | -2.8
COC(=O)[C@@H](Cc1ccccc1)NC(=O)NCCc1ccc(OC)c(OC)c1 | 6.5 | . | . | 8.9% | -14.0% | 2.6
Cc1ccccc1Nc1nnc(SCC2CCCCO2)s1 (stereo not given) | 54.6* | ? | ? | 0.8% | 8.4% | 15.2*
CN(C)C(=O)OC1CNC(C#Cc2cc3ncnc(Nc4ccc(OCc5cccc(F)c5)c(Cl)c4)c3s2)C1 (stereo not given) | . | 4.99µM* | . | . | . | .
CC(Oc1ccccc1)C(=O)NC1=NCCS1 (stereo not given) | 38.1* | ? | ? | ? | 12.0% | 79.5*
COC(=O)N1CCN(C(=O)Cc2ccc(Cl)c(Cl)c2)C(CN2CCCC2)C1 (stereo not given) | 1.3 | ? | 11.2µM* | . | 6.0% | -5.4
COc1ccc2[nH]c3c(c2c1)CCN1C(=O)C(CC(=O)NCCCn2ccnc2)C[C@H](C(=O)N2CCCCC2)[C@@]31C (stereo not given in full) | . | . | . | -12.4% | -12.6% | .
O=C(/C=C\Nc1ccc2c(c1)OCO2)c1ccc2c(c1)OCO2 | 29.2* | ? | ? | ? | -38.4% | 94.6*
SMILES | Cycloheximide cs | LASV entry inh | MARV entry inh | HCV inh | FMDV inh | Shiga inhibitor
CCCc1cc2c(=O)c(-c3ccc4c(c3)OCCO4)coc2cc1OS(C)(=O)=O | 56.0* | ? | ? | 10µM* | -5.0% | 44.7*
Cc1ccc(-n2ncc(N(C)C)c(Cl)c2=O)cc1 | 28.7* | -26.5% | ? | 34.0% | -38.4% | 54.9*
CCOc1ccc(-c2ccc(SCC(=O)NCC3CCCO3)nn2)cc1 (stereo not given) | 36.8* | -4.4% | -22.5%[46.1 µM] | 1.9% | 7.1% | 47.1
CC(/C=N/N1CCN(Cc2ccccc2)CC1)=C\c1ccccc1 | 24.7* | -2.4% | 10.2%[46.1 µM] | -11.5% | -4.9% | 34.3
O=C(NCc1cccnc1)Nc1ccc(Br)cc1 | 29.5* | . | . | 11.9% | 11.8% | 20.7
Cc1nc(-c2cccc(-c3noc(C)n3)c2)no1 | 8.3 | 1.0% | 2.1% | ? | 14.3% | 39.5
CCC(C)c1ccc(NC(=O)N2CCOCC2)cc1 (stereo not given) | 41.4* | -10.2% | 1.1% | 14.9% | 55.0% | 68.2*
